Results: publication PMC5540273 (PLoS ONE, 2017)

Legend:
Conditions in all cases: concentration: 1 μM, replicates: in singlicate; n = 1
[1] = test system: JAK1(JH2domain-pseudokinase)
[2] = test system: JAK2(JH1domain-catalytic)
[3] = test system: JAK3(JH1domain-catalytic)
JNK1 = test system: T1, JNK1
T1 construct: gene MAPK8

JNK2 = test system: T2, JNK2
T2 construct: gene MAPK9

JNK3 = test system: T3, JNK3
T3 construct: gene MAPK10

KIT-autoinhibited = test system: KIT-autoinhibited
KIT = test system: KIT
LATS1 = test system: LATS1
LATS2 = test system: LATS2
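Note: KINOMEscan kinase panel screen.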

Row | SMILES | %Inh [1] [%] | %Inh [2] [%] | %Inh [3] [%] | %Inh (JNK1) [%] | %Inh (JNK2) [%] | %Inh (JNK3) [%] | %Inh (KIT-autoinhibited) [%] | %Inh (KIT) [%] | %Inh (LATS1) [%] | %Inh (LATS2) [%]
1 | NCCC(NC(=O)c1cc(Br)c(-c2ccnc3[nH]ccc23)s1)c1ccccc1.O=C(O)C(F)(F)F.O=C(O)C(F)(F)F (stereo not drawn) [GSK1307810] | 0 | 97.1 | 98.7 | 30 | 15 | 16 | 0 | 73 | 83 | 93
2 | COc1ccc(C)c(Nc2ccnc(Nc3ccc(-c4cnc[nH]4)cc3)n2)c1.Cl [GW784041] | 76 | 14 | 0 | 14 | 0 | 0 | 0 | 70 | 12 | 0
3 | Cl.O=C(Nc1ccc(Oc2ccc3[nH]c(NC(=O)c4ccco4)nc3c2)cc1)Nc1cc(C(F)(F)F)ccc1F [GW683134] | 0 | 43 | 0 | 15 | 33 | 0 | 1 | 100 | 30 | 0
4 | O=C(Nc1c(F)cccc1F)c1cc(C(=O)c2ccccc2F)c[nH]1 [GSK1326180] | 0 | 0 | 0 | 4 | 17 | 0 | 0 | 9 | 0 | 0
5 | CNc1nccc(-c2ccc3c(N)n[nH]c3c2)n1 [GSK2206003] | 57 | 47 | 15 | 46 | 36 | 29 | 0 | 57 | 0 | 17
6 | N#CC1(c2cccc(C(=O)Nc3cccc(Oc4ccc5nc(NC(=O)C6CC6)sc5n4)c3)c2)CC1 | 15 | 0 | 0 | 0 | 0 | 0 | 76 | 99.9 | 0 | 0
7 | COc1cccc2c(-c3ccncc3)c(-c3ccc(F)cc3)nn12 [GW468513] | 67 | 11 | 0 | 96 | 99.8 | 99.9 | 0 | 8 | 0 | 8
8 | Cc1ccc(-c2ccc3occ(-c4ccc(S(C)=O)cc4)c3c2)nn1 (stereo not drawn) | 0 | 0 | 0 | 0 | 0 | 0 | 0 | 0 | 13 | 0
9 | COc1cccc(C2=C(Nc3cccc(O)c3)C(=O)NC2=O)c1 [SB-390771] | 0 | 15 | 94.2 | 46 | 50 | 28 | 0 | 15 | 0 | 1
10 | COC(=O)Nc1nc2cc(Oc3ccc(NC(=O)Nc4cccc(SC)c4)cc3)ccc2[nH]1.Cl [GW697999] | 0 | 0 | 0 | 16 | 16 | 0 | 50 | 99.9 | 43 | 0
11 | COC(=O)Nc1nc2ccc(Oc3ccc(NC(=O)Nc4cc(C(F)(F)F)ccc4F)cc3)cc2[nH]1.Cl [GW654607] | 0 | 55 | 16 | 0 | 65 | 7 | 0 | 100 | 0 | 0
12 | Cc1ccc(NC(=O)c2ccc(Cl)c(Cl)c2)cc1-c1ccc(C(=O)Nc2ccncc2)cc1 [GSK1398460] | 0 | 0 | 0 | 11 | 4 | 0 | 9 | 100 | 0 | 3
13 | Cn1cc(-c2ccc3c(c2)CCN3C(=O)Cc2cc(F)cc(C(F)(F)F)c2)c2c(N)ncnc21 [GSK2635225] | 3 | 10 | 0 | 0 | 13 | 0 | 16 | 100 | 0 | 4
14 | Nc1ncc(-c2ccc3nccc(-c4ccncc4)c3c2)cc1S(=O)(=O)N1CCCCC1 [GSK1693850] | 14 | 0 | 0 | 35 | 18 | 29 | 0 | 44 | 21 | 0
15 | O=C(Nc1n[nH]c2cc(-c3cccs3)ccc12)C1CC1 [SB-731284] | 22 | 40 | 0 | 57 | 33 | 48 | 39 | 58 | 0 | 5
16 | Cc1cc(-c2c(-c3ccc(F)cc3)ncn2CCCN2CCOCC2)nc(N)n1 [SB-222517] | 57 | 16 | 0 | 5 | 0 | 0 | 20 | 15 | 15 | 0
17 | CSc1ccc(NC2=C(c3ccc(Cl)cc3)C(=O)NC2=O)cc1 [SB-317658] | 0 | 0 | 0 | 0 | 19 | 3 | 0 | 29 | 8 | 0

Row | SMILES | %Inh [1] [%] | %Inh [2] [%] | %Inh [3] [%] | %Inh (JNK1) [%] | %Inh (JNK2) [%] | %Inh (JNK3) [%] | %Inh (KIT-autoinhibited) [%] | %Inh (KIT) [%] | %Inh (LATS1) [%] | %Inh (LATS2) [%]
18 | COc1ccc(NC(=O)c2ccoc2)cc1-c1ccc(C(=O)NCC2CC2)cc1 [GW810437] | 0 | 47 | 0 | 23 | 23 | 11 | 17 | 0 | 12 | 0
19 | CCn1cnc2c(NCc3ccccc3)ncnc21 [SKF-96418] | 24 | 40 | 5 | 11 | 0 | 0 | 9 | 0 | 0 | 0
20 | O=C(O)C(F)(F)F.O=c1[nH]ccc2nc(N[C@@H]3CCNC3)nc(Nc3ccc4c(c3)S(=O)(=O)CC4)c12 [GSK2181306] | 98 | 98.4 | 100 | 83 | 54 | 78 | 0 | 73 | 51 | 80
21 | CCNc1nccc(-c2c(-c3ccc(F)cc3)ncn2C2CCN(C)CC2)n1 | 80 | 0 | 0 | 75 | 96.4 | 96.3 | 0 | 0 | 0 | 0
22 | CN(c1ccc2c(c1)nc(NCc1ccccc1)n2C)c1ccnc(Nc2ccc(CS(C)(=O)=O)cc2)n1.Cl [GW811603] | 0 | 60 | 99.2 | 65 | 40 | 47 | 80 | 100 | 0 | 0
23 | COc1cc(Nc2ccnc3cc(-c4ccncc4)ccc23)cc(OC)c1OC.Cl [GW494610] | 0 | 12 | 0 | 49 | 54 | 37 | 0 | 76 | 0 | 0
24 | COc1cc(Nc2nccc(N3CCC(NC(=O)Nc4ccc5c(c4)OCO5)C3)n2)cc(OC)c1OC (stereo not drawn) [GSK1379766] | 47 | 89 | 0 | 34 | 0 | 35 | 5 | 66 | 0 | 12
25 | Cc1ccc(NC(=O)c2cccc(N3CCCCC3)c2)cc1-c1ccc(C(=O)NCC2CC2)cc1 [GSK1917008] | 19 | 15 | 0 | 22 | 30 | 10 | 6 | 79 | 0 | 16
26 | COc1cccc(NC(=O)NCCNc2ccnc(Nc3ccc(F)cc3)n2)c1 [GSK1379879] | 0 | 22 | 0 | 25 | 17 | 13 | 0 | 46 | 0 | 0
27 | CC(C)c1nc(-c2ccc(F)c(NS(=O)(=O)c3c(F)cccc3F)c2)c(-c2ccnc(Nc3ccc(N4CCOCC4)nc3)n2)s1 [GSK1804250] | 0 | 4 | 69 | 32 | 70 | 77 | 0 | 97.8 | 0 | 0
28 | Cn1cc(-c2cnc(N)c3c(-c4ccc5c(c4)CCN5C(=O)Cc4ccccc4)csc23)cn1 [GSK2593074] | 0 | 26 | 0 | 13 | 0 | 0 | 32 | 100 | 1 | 23
29 | CS(=O)(=O)c1cccc(CNc2nc(Nc3ccc4c(c3)CCC(=O)N4)ncc2C(F)(F)F)c1 | 94.3 | 99.6 | 100 | 49 | 27 | 48 | 30 | 44 | 0 | 0
30 | COC(=O)Nc1nc2ccc(Oc3ccc(CC(=O)Nc4cc(C(F)(F)F)ccc4F)cc3)cc2[nH]1 [GW680903] | 0 | 7 | 0 | 1 | 6 | 0 | 8 | 100 | 12 | 0
31 | Cc1ccc(Nc2ccnc(Nc3ccc(C)c(F)c3)n2)cc1O.Cl [GW582868] | 62 | 48 | 0 | 31 | 16 | 12 | 3 | 93.8 | 0 | 0
32 | Cl.Cl.NC(CNC(=O)c1cc(Br)c(-c2ccnc3[nH]ccc23)s1)c1ccccc1 (stereo not drawn) [GSK1322949] | 0 | 94.3 | 96.8 | 44 | 37 | 28 | 0 | 38 | 54 | 93.7
33 | Cc1ccccc1CC(=O)N1CCc2cc(-c3cn(C)c4ncnc(N)c34)ccc21 [GSK2603346] | 0 | 26 | 0 | 1 | 13 | 7 | 1 | 99.8 | 0 | 0
